Measured values as given in PubChem BioAssay (Tox21).
A number with no mark means an inactive call. Active and inactive are the calls of the source. Calls follow the shape of the dose curve; as a rule, active = well fitted curve in the direction sought with a large enough effect in the repeat runs; inconclusive = weak or mixed curves; inactive = flat fitted curve, though single readings scatter. Positions of bridges follow the written chain, without caps; N, C: chain ends. Non-standard residues stand in square brackets, D forms with d. Residues, ends and D or L forms follow the SMILES beside them. ξ: configuration not given here. *: point of attachment. d(aThr) = C[C@@H](O)[C@@H](N)C(=O)O; ξThr(3R) = C[C@@H](O)C(N)C(=O)O; X3 = CC[C@@H](C)CCCCC(=O)*; dDab = NCC[C@@H](N)C(=O)O
% is scaled to controls: 0 for no effect and ±100 for the full control effect.

Test: qHTS assay to test for compound auto fluorescence at 590 nm (red) in HEK293 cells (AID 720679)
Details: red autofluorescence 540/590 nm; series mostly up to 46 µM; fluorescence, % of fluorescent control: at the top concentration
How it was run: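 Plates of HEK293 cells (10% dialyzed FBS) are treated with 23 nL compound or DMSO vehicle after a 4-5 hr attachment period, incubated overnight at 37C, and read for red fluorescence at 540/590nm.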
In the case of `CC[C@@H](C)CCCCC(=O)N[C@H](CCN)C(=O)N[C@@H](C(=O)N[C@H](CCN)C(=O)N[C@@H]1CCNC(=O)C([C@@H](C)O)NC(=O)[C@@H](CCN)NC(=O)[C@@H](CCN)NC(=O)[C@@H](CC(C)C)NC(=O)[C@@H](Cc2ccccc2)NC(=O)[C@@H](CCN)NC1=O)[C@@H](C)O` (stereo partly drawn) (X3-[dDab][d(aThr)][dDab][dDab][dDab][dF][dL][dDab][dDab][ξThr(3R)]; lactam 4-C), the “fluorescence, % of fluorescent control” value was -0.172%.
For `COc1ccccc1N1CCN(CCCC(=O)c2ccc(F)cc2)CC1`, the “fluorescence, % of fluorescent control” value was -0.325%.
With `CCC(=O)Oc1ccc2c(c1)CC[C@@H]1[C@@H]2CC[C@]2(C)[C@@H](OC(=O)CC)CC[C@@H]12` the “fluorescence, % of fluorescent control” value was 0.145%.
For `CC(=O)Oc1cc(C)c(OC(C)=O)c2ccccc12`, the “fluorescence, % of fluorescent control” value was 0.822%.
With `CC(C)(C)NC(=O)[C@H]1CC[C@H]2[C@@H]3CC=C4C=C(C(=O)O)CC[C@]4(C)[C@H]3CC[C@]12C` the “fluorescence, % of fluorescent control” value was 0.0501%.
For `Clc1ccc(COC(Cn2ccnc2)c2ccc(Cl)cc2Cl)c(Cl)c1` (stereo unspecified), the “fluorescence, % of fluorescent control” value was 0.0503% [at 18.6 µM].
With `CCCCC[C@H](O)/C=C/[C@H]1[C@H](O)CC(=O)[C@@H]1CCCCCCC(=O)O` the “fluorescence, % of fluorescent control” value was 0.241% [at 18.6 µM].
With `CCOC(=O)C1=C(COCCN)NC(C)=C(C(=O)OC)C1c1ccccc1Cl` (stereo unspecified) the Potency was “inactive”.
In the case of `CN1CCN(CCCN2c3ccccc3Sc3ccccc32)CC1`, the “fluorescence, % of fluorescent control” value was 0.0654%.
In the case of `CN[C@@H]1[C@@H](O)[C@@H](O[C@@H]2[C@@H](O)[C@H](OC3OC(CN)=CCC3N)[C@@H](N)C[C@H]2N)OC[C@]1(C)O` (stereo partly specified), the “fluorescence, % of fluorescent control” value was 0.2% [at 18.6 µM].
For `CCC[C@@H]1C[C@@H](C(=O)N[C@@H]([C@H]2O[C@H](SC)[C@H](O)[C@@H](O)[C@H]2O)[C@H](C)Cl)N(C)C1`, the “fluorescence, % of fluorescent control” value was 0.0756%.
